# Test results taken from PubChem BioAssay (Tox21).
# “And” between values parts separate entries of the source, which are not always exact repeats. Equal entries are not always repeated. Records with an inconclusive call do not appear. Entries that show only a call come without a potency. The source made the active and inactive calls. Calls come from the whole dose curve; as a rule, active = well fitted curve in the direction sought with a large enough effect in the repeat runs; inconclusive = weak or mixed curves; inactive = no such curve, though single readings can be large; an effect the other way counts as inactive or inconclusive.
# Key:
# [1] = A CellTox Green Cytotoxicity Assay to monitor cytotoxicity in HepG2 cells - 0 hour (AID 1224882); note: nearly all actives have a fitted effect of over 35% in size
# How it was run: (§1)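 Cytotoxicity was tracked as dead-cell DNA fluorescence in HepG2 cells treated with test compounds at 37 C; each time-point value comes from one kinetic series spanning 0, 8, 16, 24, 32 and 40 h.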
# [2] = A CellTox Green Cytotoxicity Assay to monitor cytotoxicity in HepG2 cells - 32 hour (AID 1224883); note: nearly all actives have a fitted effect of over 50% in size; note: potency is the fitted concentration of half-maximal effect
# How it was run: as §1
# [3] = A CellTox Green Cytotoxicity Assay to monitor cytotoxicity in HEK293 cells - 8 hour (AID 1224884); note: nearly all actives have a fitted effect of over 35% in size; note: potency is the fitted concentration of half-maximal effect
# How it was run: (§2)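 Real-time, in one plate: 600 HEK293 cells/well with dead-cell DNA dye, pinned compound after 5 h, 37 C incubation over 40 h; viable cells give no appreciable fluorescence.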
# [4] = qHTS RealTime-Glo MT Cell Viability Assay in HepG2 cells - 16 hour (AID 1224885); note: nearly all actives have a fitted effect of over 50% in size; note: potency is the fitted concentration of half-maximal effect
# How it was run: (§3)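 Real-time, nonlytic viability: 600 HepG2 cells/well mixed with NanoLuc enzyme plus prosubstrate; 5 h settle, compound (DMSO) added by pintool; luminescence monitored over 40 h at 37 C.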
# [5] = qHTS RealTime-Glo MT Cell Viability Assay in HEK293 cells - 24 hour (AID 1224886); note: nearly all actives have a fitted effect of over 50% in size; note: potency is the fitted concentration of half-maximal effect
# How it was run: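 Cells + reagent dispensed (600 cells/well, HEK293) → 5 h at 37 C/5% CO2 → 23 nL compound in DMSO pinned → 40 h at 37 C → luminescence read at 0, 8, 16, 24, 32, 40 h.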
# [6] = qHTS RealTime-Glo MT Cell Viability Assay in HEK293 cells - 8 hour (AID 1224887); note: nearly all actives have a fitted effect of over 50% in size; note: potency is the fitted concentration of half-maximal effect
# How it was run: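 Kinetic, non-lysing viability readout. Seed HEK293 (600/well) with reagent, incubate 5 h at 37 C/5% CO2, pin 23 nL compound in DMSO, incubate at 37 C, read luminescence at 0, 8, 16, 24, 32, 40 h.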
# [7] = A CellTox Green Cytotoxicity Assay to monitor cytotoxicity in HEK293 cells - 16 hour (AID 1224888); note: nearly all actives have a fitted effect of over 35% in size; note: potency is the fitted concentration of half-maximal effect
# How it was run: as §2
# [8] = qHTS RealTime-Glo MT Cell Viability Assay in HepG2 cells - 0 hour (AID 1224889); note: nearly all actives have a fitted effect of over 50% in size; note: potency is the fitted concentration of half-maximal effect
# How it was run: as §3
# [9] = A CellTox Green Cytotoxicity Assay to monitor cytotoxicity in HepG2 cells - 8 hour (AID 1224890); note: nearly all actives have a fitted effect of over 45% in size; note: potency is the fitted concentration of half-maximal effect
# How it was run: as §1
# [10] = qHTS assay to identify small molecule antagonists of the estrogen receptor alpha (ER-alpha) signaling pathway using the BG1 cell line in the presence of 0.1 nM 17-beta-estradiol - cell viability counter screen (AID 1259241); note: nearly all actives have a fitted effect of over 40% in size; note: potency is the fitted concentration of half-maximal effect
# How it was run: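 Cytotoxicity counter-screen: live-cell protease activity measured by fluorescence (30 min reagent step) in the same wells. Cells were VM7Luc4E2 with endogenous ER-alpha and ERE-driven luciferase, treated 22 hr at 37C alongside 0.1 nM 17beta-estradiol final.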
SMILES,Potency [1],Potency [2],Potency [3],Potency [4],Potency [5],Potency [6],Potency [7],Potency [8],Potency [9],Potency [10]
Clc1ccc(C(c2ccc(Cl)cc2)C(Cl)(Cl)Cl)cc1,inactive,inactive,inactive,inactive,39.2 µM (active) and 43.6 µM (active),39.2 µM (active),inactive,inactive,,
CCOP(=S)(OCC)OC(Cl)C(Cl)(Cl)Cl (centres undefined),inactive,inactive,inactive,inactive,inactive,inactive,inactive,inactive,inactive,inactive
CCC(C)c1cc(C(C)(C)C)cc(-n2nc3ccccc3n2)c1O (centres undefined),inactive,inactive,inactive,inactive,inactive,inactive,inactive,inactive,inactive,inactive
N#Cc1ccccc1Cl,inactive,inactive,inactive,inactive,inactive,inactive,inactive,inactive,inactive,inactive
ClC(Cl)=C(Cl)Cl,inactive,inactive,inactive,inactive,inactive,inactive,inactive,inactive,inactive,inactive
N#Cc1ccc(O)cc1,inactive,inactive,inactive,inactive,inactive,inactive,inactive,inactive,inactive,inactive
CCc1nn(C)c(C(=O)NCc2ccc(C(C)(C)C)cc2)c1Cl,inactive,inactive,inactive,inactive,0.049 µM (active),4.36 µM (active),inactive,inactive,inactive,0.77 µM (active)
CC(C)CC(C)N (centres undefined),inactive,inactive,inactive,inactive,inactive,inactive,inactive,inactive,inactive,inactive
BrC(Br)Br,inactive,inactive,inactive,inactive,inactive,inactive,inactive,inactive,,inactive
CCC[CH2][Sn]([CH2]CCC)([CH2]CCC)[O]C(=O)c1ccccc1,inactive,0.692 µM (active),11 µM (active),0.616 µM (active),0.389 µM (active),0.871 µM (active),4.36 µM (active),inactive,1.1 µM (active),21.7 µM (active)
N#CCc1ccc(Cl)cc1,inactive,inactive,inactive,inactive,inactive,inactive,inactive,inactive,inactive,inactive
[Hg+2].[I-].[I-],inactive,7.76 µM (active),49 µM (active),11 µM (active),3.09 µM (active),6.16 µM (active),43.6 µM (active),24.5 µM (active),15.5 µM (active),30.6 µM (active)
CCCCCCCCCCCCCN1CC(C)OC(C)C1 (centres undefined),inactive,inactive,inactive,inactive,inactive,inactive,inactive,inactive,inactive,inactive
Fc1cccc(Cl)c1CCl,inactive,inactive,inactive,inactive,inactive,inactive,inactive,inactive,inactive,
CCCCCCCCCCCCCCCCCCn1cc[n+](C)c1,inactive,19.4 µM (active),24.4 µM (active),43.4 µM (active),15.4 µM (active),inactive,27.4 µM (active),inactive,38.7 µM (active),
CCC(C)(C)C(=O)OC1=C(c2ccc(Cl)cc2Cl)C(=O)OC12CCCCC2,inactive,inactive,inactive,inactive,inactive,inactive,inactive,34.7 µM (active),inactive,inactive
O=[N+]([O-])c1cc(C(F)(F)F)c(Cl)c([N+](=O)[O-])c1Cl,inactive,21.9 µM (active),inactive,38.9 µM (active),6.16 µM (active),11 µM (active),11 µM (active),inactive,,61.1 µM (active)
BrCBr,inactive,inactive,inactive,inactive,inactive,inactive,inactive,inactive,inactive,inactive
Cc1cccc(OP(=O)(Oc2cccc(C)c2)Oc2cccc(C)c2)c1,inactive,inactive,inactive,inactive,inactive,inactive,inactive,inactive,inactive,inactive
CCSC(C)CC1CC(=O)C(/C(CC)=N/OC/C=C/Cl)=C(O)C1 (centres undefined),inactive,inactive,inactive,inactive,inactive,inactive,inactive,inactive,inactive,inactive
Cc1ccc(CCl)cc1,inactive,inactive,inactive,inactive,inactive,inactive,inactive,inactive,inactive,inactive
